Screening data (PubChem BioAssay)
USP28 inh: inhibitors of human USP28 deubiquitinase; Q96RU2; purified USP28, Ub-rhodamine cleavage fluorescence, 30 min; inhibition, % at 25 µM; 47,000 tested, 3% active; AID 1645857
OTUD3 block: human OTUD3 deubiquitinase inhibition; inhibition, % at 25 µM; Q5T2D3; 47,000 tested, 0.7% active; purified OTUD3, Ub-rhodamine fluorescence, 2 h
USP30 inh: human USP30 deubiquitinase inhibition; inhibition, % at 25 µM; purified USP30, Ub-rhodamine cleavage fluorescence; Q70CQ3; AID 1645860; 47,000 tested, 5.3% active
USP17 inh: inhibitors of human USP17 deubiquitinase | A8MUK1 | purified USP17, Ub-rhodamine cleavage fluorescence, 3 h | inhibition, % at 50 µM | 47,000 tested, 6.5% active | AID 1645855
Of the large screens only hits and unclear results are named; the others gave an inactive call. In the library only some 11% were active in any assay of this set; here they are far more common. Cut-off read from the data, not from the text of the source: active = inhibition above about 30%; inactive = the rest.

O=C(Nc1ccc(N2CCN(Cc3ccccc3)C2=O)nc1)C1CCC1	none
O=C(NCc1cccnc1)C1CCN(c2cc(N3CCOCC3)ncn2)CC1	USP30 inh 42.8
COc1ccc(S(=O)(=O)N2CCOC(c3ccccc3)C2)cc1Cl (configuration not stated)	none
COc1ccc(-n2nnnc2CN2CCN(S(=O)(=O)c3ccc(Cl)cc3)CC2)cc1	USP30 inh 47.1, USP17 inh 40.2
CNC(=O)/C=C/C(C)=C/C(C)C(=O)c1ccc(N(C)C)cc1 (configuration not stated)	none
CCCC1CCC(c2nc(-c3ccc(-c4ccc(F)cc4)cc3)no2)CC1 (configuration not stated)	none
O=C(Nc1ccc(Br)c(C(=O)c2ccccc2Cl)c1)c1ccc(S(=O)(=O)N2CCc3ccccc3C2)cc1	none
CCCOC(=O)c1cccc(Nc2ncnc3ccc(Br)cc23)c1	none
O=C(CN1C(=O)C2CCCN2c2ncc(Cl)cc21)Nc1cccc(C(F)(F)F)c1 (configuration not stated)	none
O=C(CNC(=O)c1cc2ccccc2o1)Nc1cccc(F)c1	USP30 inh 46.0
Cc1ccc(NC(=O)Cn2c(=O)n(-c3ccc(CC(=O)NCc4ccco4)cc3)c(=O)c3sccc32)c(C)c1	USP17 inh 69.3 (no result: USP28 inh, USP30 inh)
Cc1cc(C)c(C#N)c(N2CCN(S(=O)(=O)Cc3ccccc3)CC2)n1	USP17 inh 45.3
Cc1nccnc1CCC1COCCN1C(=O)c1ccc2n[nH]nc2c1 (configuration not stated)	USP30 inh 31.4
Cn1c(SCc2c(F)cccc2Cl)nnc1-c1ccc2c(c1)OCCCO2	USP30 inh 33
COC(=O)C1(Cc2ccc(O)cc2)OC(=O)C(O)=C1c1ccc(O)cc1 (configuration not stated)	USP28 inh 78.1, OTUD3 block 77.9, USP30 inh 69.7, USP17 inh 85.3
COc1ccc(CN(C(=O)c2ccc(-c3ccccc3)[nH]2)C(C(=O)NCC2CCCO2)c2ccc(F)cc2)cc1 (configuration not stated)	none
O=C(/C=C/c1ccc([N+](=O)[O-])cc1)Nc1nc(-c2ccccc2)c(-c2ccccc2)s1	none
Cc1ccc(S(=O)(=O)N2CC[C@@H]3CN(C(=O)c4ccccc4)[C@@H]3C2)cc1	USP30 inh 35
COc1cccc(C(=O)Oc2ccc3c(=O)c(-c4ccc(OC)c(OC)c4)coc3c2)c1	USP17 inh 79
COc1ccc(S(=O)(=O)Nc2nc3ccccc3nc2NCc2ccccc2)cc1	none
c1ccc(-n2c(SCCc3ccncc3)nnc2N2CCOCC2)cc1	USP30 inh 42
O=C(COc1nc2ccccc2nc1N1CCOCC1)Nc1ccc(F)cc1	USP30 inh 38
c1cnc(-c2n[nH]c(C3CCN(C4CCNC4)CC3)n2)cn1 (configuration not stated)	USP28 inh 51, USP17 inh 54
Cc1ccc2cc(CN(Cc3ccco3)S(=O)(=O)c3ccccc3)c(=O)[nH]c2c1	none
COc1ccc(C2/C(=C(\O)c3ccccc3)C(=O)C(=O)N2c2cccc(C(F)(F)F)c2)cc1 (configuration not stated)	USP30 inh 33 (no result: USP17 inh)
Cc1cccc2nc(C(=O)N3C[C@@H](O)[C@H](N4CCOCC4)C3)cn12	none
NC1=CC(=O)C(Nc2ccccc2O)=CC1=O	USP17 inh 42.0
O=C1CCC(=O)NCCCCCN(O)C(=O)CCC(=O)NCCCCCN(O)C(=O)CCC(=O)NCCCCCN1	USP30 inh 44
COc1cccc(C(CC(=O)NCc2ccc3c(c2)OCO3)n2cccc2)c1 (configuration not stated)	none
CN(C(=O)NC1CCCC1)c1nc2c(s1)CN(Cc1ccccc1)C2=O	none
O=C(Nc1ccc2c(c1)OCCO2)Nc1nnc(CC(=O)N2CCCCC2)s1	USP28 inh 56
O=C(CSc1nccn1-c1cccc(C(=O)Nc2ccccc2)c1)Nc1ccccc1F	none
Cc1ccc(C)c(NC(=O)Cn2ccc3ccn(C)c3c2=O)c1	USP17 inh 46
N#Cc1c(C(F)(F)F)cc(-c2ccccc2)nc1-c1ccc(Oc2ccc(Cl)c(F)c2)cc1	none
Cc1ccsc1CNC(=O)Nc1ccc(C(F)(F)F)cc1	USP17 inh 43.2
Cn1c(=O)n([C@@H](Cc2ccccc2)C(=O)NCc2ccc(F)cc2)c(=O)c2ccccc21	USP30 inh 45.8
CC(=O)Nc1c(C)noc1/C=C/c1ccc(S(=O)(=O)Nc2c(C)cc(C)cc2C)s1	none
CC(C)c1n[nH]c(=O)c2c1nnn2Cc1ccccc1F	USP30 inh 34
Cc1cccc(NC(=O)Nc2ccc(C)n(CC(=O)Nc3ccccc3)c2=O)c1	USP28 inh 40, USP30 inh 41, USP17 inh 61
COc1ccccc1NC(=O)c1oc2ccccc2c1NC(=O)c1ccccc1Cl	none
Cc1ccc(-c2cc(C#N)c(=O)n(Cc3ccccc3)c2)cc1	none
CCC(C)c1ccc(NC(=O)COc2nc3ccccc3nc2C)cc1 (configuration not stated)	USP17 inh 47
